The record followed here is publication PMC13541613, “GHT-SELEX demonstrates unexpectedly high intrinsic sequence specificity and complex DNA binding of many human transcription factors”.

Holding throughout (test): HT-SELEX; 20 mM HEPES pH 7, 140 mM KCl, 5 mM NaCl, 1 mM K2HPO4, 2 mM MgSO4, 100 uM EGTA, ZnSO4, 0.1% Tween20; room temperature, 1 h; high values mean tight binding
Conditions in all cases: protein: ivt; tags: eGFP (N-terminal); dsDNA, one strand shown

The target in one assay is ZNF721 full-length (Homo sapiens, UniProt Q8TF20-2 1-923). An outline of the steps: (§1)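 In HEPES/KCl low-stringency buffer with Tween20, a bead-immobilised tagged transcription factor (full-length or DNA-binding-domain fragment, from HEK293 lysate or cell-free extract) was incubated with a randomized 40-base DNA library for 1 h at room temperature. DNA retained after washing was heat-eluted, amplified by PCR over successive cycles and Illumina-sequenced, giving ~3 million 60 bp reads per sample. The reported binding signal, a relative k-mer count in those selected reads, rises with tighter binding.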
Sequence of ZNF721 full-length (Q8TF20 other isoform, or with tags, fused parts or gaps): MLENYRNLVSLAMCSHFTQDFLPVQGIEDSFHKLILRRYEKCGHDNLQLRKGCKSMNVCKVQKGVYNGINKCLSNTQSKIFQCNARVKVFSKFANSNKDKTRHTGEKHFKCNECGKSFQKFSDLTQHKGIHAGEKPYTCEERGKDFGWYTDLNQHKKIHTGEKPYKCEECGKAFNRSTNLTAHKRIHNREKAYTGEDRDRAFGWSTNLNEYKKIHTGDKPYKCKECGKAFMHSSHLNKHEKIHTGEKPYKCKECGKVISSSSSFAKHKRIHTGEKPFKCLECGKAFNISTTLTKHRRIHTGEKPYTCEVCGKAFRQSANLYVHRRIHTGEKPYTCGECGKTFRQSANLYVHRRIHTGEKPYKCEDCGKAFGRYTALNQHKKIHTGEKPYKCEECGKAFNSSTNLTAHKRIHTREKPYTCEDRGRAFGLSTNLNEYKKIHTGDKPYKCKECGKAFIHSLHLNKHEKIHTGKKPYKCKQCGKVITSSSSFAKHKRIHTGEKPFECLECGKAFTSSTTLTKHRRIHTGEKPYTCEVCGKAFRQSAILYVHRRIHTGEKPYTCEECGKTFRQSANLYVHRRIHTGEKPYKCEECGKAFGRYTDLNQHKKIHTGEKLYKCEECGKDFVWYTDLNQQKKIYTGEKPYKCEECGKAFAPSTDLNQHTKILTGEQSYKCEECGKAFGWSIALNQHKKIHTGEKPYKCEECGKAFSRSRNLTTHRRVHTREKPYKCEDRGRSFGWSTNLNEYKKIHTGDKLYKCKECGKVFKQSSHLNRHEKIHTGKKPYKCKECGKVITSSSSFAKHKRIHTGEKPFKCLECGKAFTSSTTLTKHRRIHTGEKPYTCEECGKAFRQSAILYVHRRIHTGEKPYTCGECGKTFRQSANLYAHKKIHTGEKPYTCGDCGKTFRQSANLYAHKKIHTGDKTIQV

Another assay has as its target ZNF721 DBD1 (Homo sapiens, UniProt Q8TF20-2 29-461). An outline of the steps: as §1
For a further assay, the target named is ZNF721 DBD2 (Homo sapiens, UniProt Q8TF20-2 395-923). An outline of the steps: as §1
Sequence of ZNF721 DBD2 (Q8TF20 383-911): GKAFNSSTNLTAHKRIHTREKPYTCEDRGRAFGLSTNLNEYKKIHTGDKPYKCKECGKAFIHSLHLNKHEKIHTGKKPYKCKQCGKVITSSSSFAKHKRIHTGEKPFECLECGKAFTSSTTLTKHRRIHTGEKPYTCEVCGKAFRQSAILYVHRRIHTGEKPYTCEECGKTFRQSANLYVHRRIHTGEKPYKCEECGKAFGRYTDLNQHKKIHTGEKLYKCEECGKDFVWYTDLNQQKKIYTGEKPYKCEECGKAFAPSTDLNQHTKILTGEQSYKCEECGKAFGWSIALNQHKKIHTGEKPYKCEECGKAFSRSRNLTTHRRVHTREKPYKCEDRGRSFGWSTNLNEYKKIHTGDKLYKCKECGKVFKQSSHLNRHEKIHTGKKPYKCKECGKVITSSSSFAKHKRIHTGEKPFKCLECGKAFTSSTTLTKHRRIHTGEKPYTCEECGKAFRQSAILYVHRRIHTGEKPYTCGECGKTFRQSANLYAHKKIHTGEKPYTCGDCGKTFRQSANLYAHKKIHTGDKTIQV

Sequence of ZNF721 DBD1 (Q8TF20 17-449): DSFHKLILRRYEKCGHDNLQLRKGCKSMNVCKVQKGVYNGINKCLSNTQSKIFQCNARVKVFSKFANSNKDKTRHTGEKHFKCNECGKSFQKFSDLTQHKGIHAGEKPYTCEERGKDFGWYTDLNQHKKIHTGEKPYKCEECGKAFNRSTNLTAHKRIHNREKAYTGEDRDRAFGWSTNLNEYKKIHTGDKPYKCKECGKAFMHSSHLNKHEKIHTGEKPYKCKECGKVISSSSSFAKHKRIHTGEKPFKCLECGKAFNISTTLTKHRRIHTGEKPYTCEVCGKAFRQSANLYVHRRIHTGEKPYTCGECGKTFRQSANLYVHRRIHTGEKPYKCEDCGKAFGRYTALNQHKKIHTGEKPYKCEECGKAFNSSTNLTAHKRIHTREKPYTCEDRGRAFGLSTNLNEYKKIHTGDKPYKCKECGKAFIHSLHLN

Regarding CCCGCTCCCC, the binding signal with ZNF721 full-length was 0.13 relative 10-mer count; with ZNF721 DBD1, 0.00527 relative 10-mer count.
Take ATGAAGTGTA: the binding signal in the assay with ZNF721 full-length was 0.376 relative 10-mer count; with ZNF721 DBD1 it was 0.432 relative 10-mer count.
As to CGCCCCCCCC, the binding signal in the assay with ZNF721 full-length came to 0.171 relative 10-mer count; in the assay with ZNF721 DBD1, 0.00527 relative 10-mer count.
For CCAGCCCCCC the same measures were 0.131 relative 10-mer count and 0.00316 relative 10-mer count.
Consider CCACCCCCTC, for which the binding signal with ZNF721 full-length was 0.182 relative 10-mer count; with ZNF721 DBD1 it was 0.00982 relative 10-mer count; with ZNF721 DBD2, 0.00312 relative 10-mer count.
As for GAAGCTATAC, the binding signal in the assay with ZNF721 full-length worked out at 0.107 relative 10-mer count; with ZNF721 DBD1 it was 0.143 relative 10-mer count.
For CCCCTGCCCC the same measures were 0.217 relative 10-mer count and 0.00734 relative 10-mer count.
Consider ACTTCATACC, for which the binding signal with ZNF721 full-length turned out to be 0.377 relative 10-mer count; with ZNF721 DBD1, 0.502 relative 10-mer count.
AAGCTATACC: the binding signal in the assay with ZNF721 full-length was found to be 0.227 relative 10-mer count; in the assay with ZNF721 DBD1, 0.155 relative 10-mer count.
In the case of CTTCATACCC, the binding signal with ZNF721 full-length is 0.221 relative 10-mer count; in the assay with ZNF721 DBD1 it was 0.363 relative 10-mer count.
Turning to ACTTCATACT, the binding signal in the assay with ZNF721 full-length was 0.154 relative 10-mer count; with ZNF721 DBD1, 0.27 relative 10-mer count.
The matching figures for CCCCGACCCC: 0.24 relative 10-mer count and 0.00789 relative 10-mer count.
For CCCAGCCCCC, the binding signal with ZNF721 full-length turned out to be 0.163 relative 10-mer count; with ZNF721 DBD1, 0.00518 relative 10-mer count.
For ATGTATGAAG, the binding signal with ZNF721 full-length came out at 0.263 relative 10-mer count; with ZNF721 DBD1, 0.279 relative 10-mer count.
Consider AAAAAGCTCA, for which the binding signal came to 0.112 relative 10-mer count with ZNF721 full-length, 0.0408 relative 10-mer count with ZNF721 DBD1 and 0.00407 relative 10-mer count with ZNF721 DBD2.
Consider AACCCCCACC, for which the values for the binding signal with ZNF721 full-length and with ZNF721 DBD1 were 0.108 relative 10-mer count and 0.00495 relative 10-mer count, respectively.
For CCCGCCCGCC the same measures were 0.128 relative 10-mer count and 0.0044 relative 10-mer count.
With CCCCGGCCCC, the binding signal with ZNF721 full-length amounted to 0.12 relative 10-mer count; in the assay with ZNF721 DBD1 it was 0.00358 relative 10-mer count.
In the case of CCACCCAGCC, the binding signal with ZNF721 full-length is 0.102 relative 10-mer count; with ZNF721 DBD1 it was 0.00294 relative 10-mer count; in the assay with ZNF721 DBD2 it was 0.00264 relative 10-mer count.
The matching figures for AACAGGGTAT: 0.138 relative 10-mer count, 0.00119 relative 10-mer count and 0.2 relative 10-mer count.
Consider CTTCATACCA, for which the binding signal worked out at 0.116 relative 10-mer count with ZNF721 full-length and 0.165 relative 10-mer count with ZNF721 DBD1.
For AGTATGAAGC the same measures were 0.167 relative 10-mer count and 0.232 relative 10-mer count.
The matching figures for AAGAAGCTAT: 0.144 relative 10-mer count and 0.16 relative 10-mer count.
For CCCCCGGCCC the same measures were 0.102 relative 10-mer count and 0.00394 relative 10-mer count.
AGGTATGAAG: the binding signal stood at 0.192 relative 10-mer count with ZNF721 full-length and 0.217 relative 10-mer count with ZNF721 DBD1.
The matching figures for CCCCCCCCCC: 0.116 relative 10-mer count and 0.00358 relative 10-mer count.
Regarding CTCCGCCCCC, the binding signal with ZNF721 full-length was determined as 0.11 relative 10-mer count; with ZNF721 DBD1, 0.00537 relative 10-mer count.
GCTTCATACC: the binding signal with ZNF721 full-length amounted to 0.229 relative 10-mer count; with ZNF721 DBD1, 0.354 relative 10-mer count.
For CGGTATGAAG, the binding signal is 0.108 relative 10-mer count in the assay with ZNF721 full-length and 0.15 relative 10-mer count with ZNF721 DBD1.
For ACTTCATACA, the binding signal with ZNF721 full-length came to 0.358 relative 10-mer count; with ZNF721 DBD1, 0.393 relative 10-mer count.
ATACACTTCA: the binding signal with ZNF721 full-length is 0.245 relative 10-mer count; in the assay with ZNF721 DBD1, 0.223 relative 10-mer count.
For the sequence CGCCGCCCCC, the binding signal in the assay with ZNF721 full-length is 0.138 relative 10-mer count; with ZNF721 DBD1, 0.00518 relative 10-mer count.
For the sequence AGCTTCATAC, the binding signal was 0.196 relative 10-mer count with ZNF721 full-length and 0.296 relative 10-mer count with ZNF721 DBD1.
Regarding CCCGCACCCC, the binding signal was 0.193 relative 10-mer count in the assay with ZNF721 full-length and 0.00784 relative 10-mer count with ZNF721 DBD1.
Turning to AAAGCTATAC, the results for the binding signal with ZNF721 full-length and with ZNF721 DBD1 were 0.183 relative 10-mer count and 0.0924 relative 10-mer count, respectively.
In the case of AACCCACCCC, the binding signal in the assay with ZNF721 full-length was 0.143 relative 10-mer count; in the assay with ZNF721 DBD1, 0.00596 relative 10-mer count.
For ACCCGCCCCC the same measures were 0.153 relative 10-mer count and 0.005 relative 10-mer count.
The matching figures for AAAAGCTATA: 0.177 relative 10-mer count and 0.0882 relative 10-mer count.
Regarding GAAGTGTATC, the binding signal with ZNF721 full-length is 0.279 relative 10-mer count; with ZNF721 DBD1, 0.247 relative 10-mer count.
Turning to AGCTTCTTTC, the binding signal was 0.151 relative 10-mer count in the assay with ZNF721 full-length and 0.125 relative 10-mer count in the assay with ZNF721 DBD1.
As for CCCCCGCCCA, the binding signal with ZNF721 full-length came to 0.167 relative 10-mer count; in the assay with ZNF721 DBD1, 0.00638 relative 10-mer count; with ZNF721 DBD2 it was 0.00192 relative 10-mer count.
The matching figures for CTACCCCCCC: 0.105 relative 10-mer count, 0.00427 relative 10-mer count and 0.00312 relative 10-mer count.
As for CTGCCCACCC, the binding signal with ZNF721 full-length came to 0.102 relative 10-mer count; in the assay with ZNF721 DBD1, 0.00394 relative 10-mer count; in the assay with ZNF721 DBD2 it was 0.00216 relative 10-mer count.
For the sequence CCTCGCCCCC, the results for the binding signal with ZNF721 full-length, in the assay with ZNF721 DBD1 and with ZNF721 DBD2 were 0.123 relative 10-mer count, 0.00592 relative 10-mer count and 0.00144 relative 10-mer count, respectively.
As for ACCCCACCCC, the results for the binding signal in the assay with ZNF721 full-length, with ZNF721 DBD1 and with ZNF721 DBD2 were 0.277 relative 10-mer count, 0.0101 relative 10-mer count and 0.00324 relative 10-mer count, respectively.
The matching figures for AAACAGCATG: 0.284 relative 10-mer count, 0.00101 relative 10-mer count and 0.345 relative 10-mer count.
Consider CCGCCCCCAC, for which the binding signal in the assay with ZNF721 full-length came out at 0.178 relative 10-mer count; with ZNF721 DBD1, 0.00821 relative 10-mer count; with ZNF721 DBD2, 0.0036 relative 10-mer count.
